The values below come from PubChem BioAssay (Tox21).

Values joined by “and” are separate entries in the source; they are usually repeats but may differ in a detail not shown here. Equal values may be shown once. Records with an inconclusive call do not appear. A call without a number means that no potency is given here. Where a structure was tested more than once in an assay, its records may differ in their call. Active and inactive are the calls of the source. Unless noted, calls follow the shape of the full dose curve.
Potency is read from the fitted curve at half-maximal effect.

In one experiment the target is Nuclear receptor ROR-gamma (Homo sapiens) (UniProt P51449). Put plainly: qHTS assay to identify small molecule antagonists of the retinoid-related orphan receptor gamma (ROR-gamma) signaling pathway (AID 1159521; active = well fitted inhibition curve with a large enough effect in the repeat runs; also: nearly all actives have a fitted effect of over 50% in size). The following applies: Tet-on RORgamma CHO cells, RORE-luciferase, 16 h; series mostly up to 92.4 µM. The method, boiled down:
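Antagonist read-out: drop in luminescence (ONE-Glo) from an RORE-LUC reporter in CHO cells with doxycycline-inducible ROR-gamma; 2 hr compound pretreatment, 1 uM doxycycline, 16 hr incubation at 37 C.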
For orientation: Quantitative high-throughput screening tests each substance at several concentrations.
Take `COc1ccc(C(=O)c2ccccc2O)c(O)c1`: the Potency entry is “inactive”.
Same read-out and setting: with `C=C[C@@]1(C)CC(=O)[C@]2(O)[C@@]3(C)[C@@H](O)CCC(C)(C)[C@@H]3[C@H](O)[C@H](OC(C)=O)[C@@]2(C)O1` the figure was 54.5 µM (active); with `OC[C@@H](O)[C@@H](O[C@@H]1O[C@H](CO)[C@H](O)[C@H](O)[C@H]1O)[C@H](O)[C@@H](O)CO`, “inactive”.
Same read-out and setting: the result for `Nc1cc([N+](=O)[O-])ccc1C(=O)O` reads “inactive”; that for `Nc1ccc2c(O)cc(S(=O)(=O)O)cc2c1`, 9.7 µM (active) and 5.45 µM (active).
On the same count and under the same terms, the result for `C=CCOC(=O)C(=C)C` reads “inactive”; that for `Cc1ccc(N)c([N+](=O)[O-])c1`, “inactive”.
With `O=C(O)c1ccc(O)cc1`, the Potency entry was “inactive”.
Same read-out and setting: the result for `O=C1OC2(c3ccccc31)c1cc(I)c(O)c(I)c1Oc1c2cc(I)c(O)c1I` reads 48.7 µM (active) and inactive; that for `IC(I)I`, “inactive”.
`CCCCCCC(C)O` (stereo not drawn): the Potency entry is “inactive”.
On to `C=CC(=O)OCCCC`, for which the Potency result is “inactive”.
On the same count and under the same terms, the result for `CC1(C)NC(=O)N(c2ccc([N+](=O)[O-])c(C(F)(F)F)c2)C1=O` reads 17.2 µM (active) and 18.8 µM (active); that for `CCCCCCCC/C=C\CCCCCCCC(=O)O`, “inactive”.
`Cc1cccc(Nc2ccccc2C(=O)O)c1C`: the Potency entry is “inactive”.
Still for that read-out and setting: with `O=C(O)COCCN1CCN(C(c2ccccc2)c2ccc(Cl)cc2)CC1` (stereo not drawn) the entry was “inactive”; with `Cc1ccc(S(=O)(=O)NCl)cc1`, “inactive”.
Still for that read-out and setting: with `c1ccc2cc3ccccc3cc2c1` the entry was “inactive”; with `O=S1(=O)CCCO1`, “inactive”.
Same read-out and setting: with `Nc1ccc(O)c(N)c1` the entry was “inactive”; with `CN(Cc1cnc2nc(N)nc(N)c2n1)c1ccc(C(=O)N[C@@H](CCC(=O)O)C(=O)O)cc1`, “inactive”.
Regarding `C=CN1CCCC1=O`, the Potency result was “inactive”.
For the compound `Cc1ccc(C(C)(C)C)cc1`, the Potency entry is “inactive”.
The same measure, in the same setting: with `Cc1ccc(C(C)(C)C)c(O)c1` the entry was “inactive”; with `C[C@]12CC[C@@H]3c4ccc(O)cc4CC[C@H]3[C@@H]1CC[C@H]2O`, 17.5 µM (active); with `C[C@]12CC[C@@H]3c4ccc(O)cc4CC[C@H]3[C@@H]1CC[C@@H]2O`, 27.3 µM (active).
The same measure, in the same setting: with `Cc1ccc(C)c(O)c1` the entry was “inactive”.

Tested on in the next experiment: not listed separately
In words: qHTS assay to identify small molecule agonists of the AP-1 signaling pathway - cell viability counter screen (AID 1159525). Also: nearly all actives have a fitted effect of over 55% in size. The following applies: ME-180 AP-1-bla cells viability, ATP luminescence, 5 h; series mostly up to 76.8 µM. The method, boiled down: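 Intracellular ATP by Cell Titer Glo luminescence (30 min, RT) in the same ME-180 AP-1-bla wells after the 5 h compound exposure at 37 °C. Normalised to tetra n-octyl ammonium bromide and DMSO controls.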
Take `COc1ccc(C(=O)c2ccccc2O)c(O)c1`: the Potency entry is “inactive”.
For the compound `CCCCCC=O`, the Potency entry was “inactive”.
Same read-out and setting: with `C=C[C@@]1(C)CC(=O)[C@]2(O)[C@@]3(C)[C@@H](O)CCC(C)(C)[C@@H]3[C@H](O)[C@H](OC(C)=O)[C@@]2(C)O1` the figure was 21.9 µM (active) and 21.3 µM (active); with `CC(=O)O[C@]1(C(C)=O)CC[C@H]2[C@@H]3C=C(Cl)C4=CC(=O)CC[C@]4(C)[C@H]3CC[C@@]21C`, “inactive”.
For `OC[C@@H](O)[C@@H](O[C@@H]1O[C@H](CO)[C@H](O)[C@H](O)[C@H]1O)[C@H](O)[C@@H](O)CO`, the Potency entry was “inactive”.
Turning to `Nc1cc([N+](=O)[O-])ccc1C(=O)O`, the Potency result is “inactive”.
For `Nc1ccc2c(O)cc(S(=O)(=O)O)cc2c1`, the Potency entry was “inactive”.
On the same count and under the same terms, with `C=CCOC(=O)C(=C)C` the entry was “inactive”; with `Cc1ccc(N)c([N+](=O)[O-])c1`, “inactive”; with `O=C(O)c1ccc(O)cc1`, “inactive”.
Same read-out and setting: with `O=C1OC2(c3ccccc31)c1cc(I)c(O)c(I)c1Oc1c2cc(I)c(O)c1I` the entry was “inactive”; with `IC(I)I`, “inactive”.
Same read-out and setting: the result for `CCCCCCC(C)O` (stereo not drawn) reads “inactive”; that for `CCCCCCCCCCC(CO)CCCCCCCC` (stereo not drawn), “inactive”.
With `C=CC(=O)OCCCC`, the Potency entry is “inactive”.
Take `CCCCCC1C(=O)CCC1CC(=O)OC` (stereo not drawn): the Potency entry was “inactive”.
For `FC(F)(F)C(Cl)Br` (stereo not drawn), the Potency result is “inactive”.
With `CC1(C)NC(=O)N(c2ccc([N+](=O)[O-])c(C(F)(F)F)c2)C1=O`, the Potency result is “inactive”.
With `CCCCCCCC/C=C\CCCCCCCC(=O)O`, the Potency entry was “inactive”.
On the same count and under the same terms, the result for `CC(=O)[C@@]1(O)CC[C@H]2[C@@H]3C[C@H](C)C4=CC(=O)C=C[C@]4(C)[C@@]3(F)[C@@H](O)C[C@@]21C` reads “inactive”.
As to `Cc1cccc(Nc2ccccc2C(=O)O)c1C`, the Potency result is “inactive”.
Same read-out and setting: the result for `CC(C)[C@@H]1CC[C@@H](C)CC1=O` reads “inactive”.
On the same count and under the same terms, with `O=C(O)COCCN1CCN(C(c2ccccc2)c2ccc(Cl)cc2)CC1` (stereo not drawn) the entry was “inactive”; with `Cc1ccc(S(=O)(=O)NCl)cc1`, “inactive”.
Same read-out and setting: with `C1CN(SSN2CCOCC2)CCO1` the entry was “inactive”; with `c1ccc2cc3ccccc3cc2c1`, “inactive”.
Consider `O=S1(=O)CCCO1`, for which the Potency entry is “inactive”.
Take `Nc1ccc(O)c(N)c1`: the Potency result is “inactive”.
Same read-out and setting: with `CN(Cc1cnc2nc(N)nc(N)c2n1)c1ccc(C(=O)N[C@@H](CCC(=O)O)C(=O)O)cc1` the entry was “inactive”; with `C=CN1CCCC1=O`, “inactive”.
Still for that read-out and setting: the result for `Cc1ccc(C(C)(C)C)cc1` reads “inactive”.
The same measure, in the same setting: the result for `CC(C)(C)c1cccc(C(C)(C)C)c1O` reads “inactive”; that for `OCCNCCO`, “inactive”; that for `C=C[Si](OCCOC)(OCCOC)OCCOC`, “inactive”.
On to `C[C@]12CC[C@@H]3c4ccc(O)cc4CC[C@H]3[C@@H]1CC[C@H]2O`, for which the Potency result is “inactive”.
Still for that read-out and setting: with `C[C@]12CC[C@@H]3c4ccc(O)cc4CC[C@H]3[C@@H]1CC[C@@H]2O` the entry was “inactive”; with `Cc1ccc(C)c(O)c1`, “inactive”; with `NCCN`, “inactive”.

Tested on in the next experiment: not listed separately
In words: qHTS assay to identify small molecule agonists of the AP-1 signaling pathway (AID 1159526). The following applies: ME-180 (cervical carcinoma) AP-1-bla reporter, beta-lactamase FRET ratio, 5 h; series mostly up to 76.8 µM.
For `COc1ccc(C(=O)c2ccccc2O)c(O)c1`, the Potency entry is “inactive”.
On the same count and under the same terms, the result for `CCCCCC=O` reads “inactive”.
Same read-out and setting: the result for `C=C[C@@]1(C)CC(=O)[C@]2(O)[C@@]3(C)[C@@H](O)CCC(C)(C)[C@@H]3[C@H](O)[C@H](OC(C)=O)[C@@]2(C)O1` reads “inactive”; that for `OC[C@@H](O)[C@@H](O[C@@H]1O[C@H](CO)[C@H](O)[C@H](O)[C@H]1O)[C@H](O)[C@@H](O)CO`, “inactive”; that for `Nc1cc([N+](=O)[O-])ccc1C(=O)O`, “inactive”.
On the same count and under the same terms, the result for `C=CCOC(=O)C(=C)C` reads “inactive”.
Regarding `Cc1ccc(N)c([N+](=O)[O-])c1`, the Potency result is “inactive”.
The same measure, in the same setting: the result for `O=C(O)c1ccc(O)cc1` reads “inactive”; that for `O=C1OC2(c3ccccc31)c1cc(I)c(O)c(I)c1Oc1c2cc(I)c(O)c1I`, “inactive and 29.8 µM (active)”.
The same measure, in the same setting: the result for `CCCCCCC(C)O` (stereo not drawn) reads “inactive”.
The same measure, in the same setting: the result for `CCCCCCCCCCC(CO)CCCCCCCC` (stereo not drawn) reads “inactive”; that for `C=CC(=O)OCCCC`, “inactive”.
For the compound `CCCCCC1C(=O)CCC1CC(=O)OC` (stereo not drawn), the Potency result was “inactive”.
On the same count and under the same terms, with `FC(F)(F)C(Cl)Br` (stereo not drawn) the entry was “inactive”; with `CC1(C)NC(=O)N(c2ccc([N+](=O)[O-])c(C(F)(F)F)c2)C1=O`, “inactive”; with `CCCCCCCC/C=C\CCCCCCCC(=O)O`, “inactive”.
In the case of `CC(=O)[C@@]1(O)CC[C@H]2[C@@H]3C[C@H](C)C4=CC(=O)C=C[C@]4(C)[C@@]3(F)[C@@H](O)C[C@@]21C`, the Potency result was “inactive”.
As for `Cc1cccc(Nc2ccccc2C(=O)O)c1C`, the Potency entry was “inactive”.
The same measure, in the same setting: the result for `CC(C)[C@@H]1CC[C@@H](C)CC1=O` reads “inactive”.
On the same count and under the same terms, the result for `O=C(O)COCCN1CCN(C(c2ccccc2)c2ccc(Cl)cc2)CC1` (stereo not drawn) reads “inactive”; that for `Cc1ccc(S(=O)(=O)NCl)cc1`, “inactive”.
Take `c1ccc2cc3ccccc3cc2c1`: the Potency entry was “inactive”.
Turning to `O=S1(=O)CCCO1`, the Potency result is “inactive”.
Same read-out and setting: with `Nc1ccc(O)c(N)c1` the entry was “inactive”; with `CN(Cc1cnc2nc(N)nc(N)c2n1)c1ccc(C(=O)N[C@@H](CCC(=O)O)C(=O)O)cc1`, “inactive”.
Same read-out and setting: the result for `C=CN1CCCC1=O` reads “inactive”.
On the same count and under the same terms, the result for `Cc1ccc(C(C)(C)C)cc1` reads “inactive”.
On to `CC(C)(C)c1cccc(C(C)(C)C)c1O`, for which the Potency result is “inactive”.
Same read-out and setting: with `OCCNCCO` the entry was “inactive”; with `C=C[Si](OCCOC)(OCCOC)OCCOC`, “inactive”; with `C[C@]12CC[C@@H]3c4ccc(O)cc4CC[C@H]3[C@@H]1CC[C@@H]2O`, “inactive”.
`Cc1ccc(C)c(O)c1`: the Potency entry was “inactive”.
For the compound `NCCN`, the Potency result was “inactive”.
